ALDH1A1 block: ALDH1A1 (human) enzyme inhibition; 220,000 compounds, 7.3% hits; Purified ALDH1A1, NADH fluorescence, propionaldehyde substrate; Potency, µM (highest dose often 75.3 µM), for the others: at the highest dose activity, negative = inhibition, hits mostly inhibitors; P00352; AID 1030;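 also: potency is read from the fitted curve at half-maximal effect; plate controls were no enzyme wells and a reference inhibitor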
HPGD block: inhibitors of human 15-hydroxyprostaglandin dehydrogenase (HPGD) | purified HPGD, NADH fluorescence kinetic, PGE2 substrate | Potency, µM, without a hit: top-dose activity change, negative = inhibition, actives largely listed as inhibitors | 150,000 compounds, 4.3% hits | P15428; also: potency is read from the fitted curve at half-maximal effect
Target sequence (P15428 whole entry, looked up): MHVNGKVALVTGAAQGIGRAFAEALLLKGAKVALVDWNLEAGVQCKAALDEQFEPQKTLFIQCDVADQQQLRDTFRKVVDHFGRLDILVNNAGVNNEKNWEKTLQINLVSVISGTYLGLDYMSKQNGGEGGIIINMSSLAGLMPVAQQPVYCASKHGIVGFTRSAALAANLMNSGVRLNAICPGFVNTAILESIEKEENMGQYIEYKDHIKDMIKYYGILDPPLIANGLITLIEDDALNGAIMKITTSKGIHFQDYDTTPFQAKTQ
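20 nM HPGD preincubated 15 min at room temperature with compound in 50 mM Tris-HCl pH 8, 0.01% Tween 20. Started with 1 mM NAD+ and 30 uM prostaglandin E2; NADH fluorescence (360/450 nm) read 5 times over 30-s intervals, last minus first.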
IMPase inh: membrane-permeable compound that blocks inositol monophosphatase | P97697 | CHO-M1 cells, IP1 accumulation, HTRF TR-FRET ratio | inhibition (IP1 accumulation), % at 46.1 µM | 120,000 tested, under 10 active | AID 901; active = well fitted curve in the direction sought with a large enough effect in the signal ratio, not every such curve was filed as active; inconclusive = small, poorly fitted or top-dose-only effect, or a change in a side signal; inactive = no such curve, though single readings can be large or run the other way; the % refers to the signal ratio;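 also: cells stimulated with carbachol in lithium chloride buffer; plate controls were DMSO basal wells for no effect and reference inhibitor wells for full effect; higher means more IMPase inhibition seen as more IP1 and lower FRET ratio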
Target sequence (P97697 whole entry, looked up): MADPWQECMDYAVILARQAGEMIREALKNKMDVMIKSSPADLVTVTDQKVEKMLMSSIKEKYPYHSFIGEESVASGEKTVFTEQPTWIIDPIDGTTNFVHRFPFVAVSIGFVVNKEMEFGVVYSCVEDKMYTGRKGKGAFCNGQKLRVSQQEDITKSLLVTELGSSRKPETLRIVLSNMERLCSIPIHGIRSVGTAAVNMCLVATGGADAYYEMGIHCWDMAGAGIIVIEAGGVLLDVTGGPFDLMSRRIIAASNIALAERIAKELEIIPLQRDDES
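CHO-M1 cells (CHO stably expressing M1 receptor), compound up to 46 uM final, stimulated with carbachol (50 uM as added) in buffer with 50mM LiCl, pH 7.4, 30 min at 37C. Cytosolic IP1 read by TR-FRET; AC50 from Hill fits.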
IMPase Li cell: cell-permeable IMPase inhibitors with lithium potentiation | CHO-M1 cells, IP1 TR-FRET (IP-One), carbachol + lithium | Potency, µM (titrated, usually from 59.4 µM), for the others: at the highest dose activity, negative = IMPase inhibition, actives largely listed as inhibitors | 210,000 compounds, 0.35% hits; active = well fitted inhibition curve with a large enough effect; inconclusive = small, poorly fitted or top-dose-only effect; inactive = no such curve, though single readings can be large or run the other way;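 also: IP1 builds up when IMPase is blocked and the TR-FRET signal falls; potency is read from the fitted curve at half-maximal effect; plate controls were basal vehicle for no effect and high inhibitor control for full effect; nearly all actives have a fitted effect of over 50% in size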
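CHO cells stably expressing M1 receptor (2000/well) were cultured 16–30 h, then exposed to compounds with a small lithium addition for 30 min at 37C. IP1 was measured by TR-FRET competition; AC50 from Hill fits.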
PNC assembly inh: inhibitors of perinucleolar compartment assembly. PC3M PTB-GFP, PNC prevalence imaging, 16 h; active compounds read low. activity change (PNC), negative = inhibition, % at 10 µM. 140,000 compounds, 3.1% hits. AID 2417;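 active = readout at or below -70, meaning at least 70% loss of cells showing the perinucleolar compartment, a nuclear body marking cancer cells; inconclusive = readout between -30 and a set limit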;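 also: plate controls were DMSO wells for no effect and camptothecin positive control wells for full effect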
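Compounds are pinned in duplicate onto adhered PC3M cells stably expressing GFP-tagged PTB and incubated 16 h at 37 C. Cells are then fixed, nuclei stained with Hoechst, and PNC-positive cells counted.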
* hit, by the source's call; ? = inconclusive; nt = no result shown; [ ] = another dose, or the depositor's remark. Most compounds without a hit are left out; they make up all but 11% or so of the library. Unless noted, calls follow the shape of the dose curve; as a rule, active = well fitted inhibition curve with a large enough effect (not every such curve was filed as active); inconclusive = small, poorly fitted or top-dose-only effect, or another doubt; inactive = no such curve, though single readings can be large or run the other way. Unless noted, % is scaled to controls: 0 for no effect and ±100 for the full control effect.

SMILES | ALDH1A1 block | HPGD block | IMPase inh | IMPase Li cell | PNC assembly inh
COc1ccccc1N1CCN(C2CCN(C(=O)c3cccs3)CC2)CC1 | ? | 7% | 3 | 10% | -119*
O[C@H](CN1CC1)[C@@H](O)CN1CC1 | 8%[13.5 µM] | -1% | nt | 2% | nt
COc1cc(CC(=O)OCC2=C[C@H]3[C@@H]4C(C)(C)[C@]4(OC(C)=O)[C@H](OC(=O)Cc4ccccc4)[C@@H](C)[C@]3(O)[C@@H]3C=C(C)C(=O)[C@@]3(O)C2)ccc1O | 8% | -18% | nt | -2% | nt
O=C(c1ccc2c(c1)OCO2)N1CCC2(CC1)OCCO2 | 5% | 25µM* | -6 | 21%[38.3 µM] | -8
CC(C)(O)C1C2OC(=O)C1[C@]1(O)CC3O[C@@]34C(=O)OC2[C@@]14C (some centres not stated) | 11% | -9% | nt | -3% | nt
COc1ccc(C2=NCC(=O)N(CC(=O)NCc3ccco3)c3sc4c(c32)CCCC4)cc1 | 16µM* | -6% | -2 | 0%[38.3 µM] | 10
Cc1cc(C)cc(OP(=O)(Oc2cc(C)cc(C)c2)Oc2cc(C)cc(C)c2)c1 | ? | -14% | nt | 11% | nt
CC(C)OC(=O)Nc1cccc(Cl)c1 | -1% | 13µM* | nt | -2% | nt
Cc1ccc([N+](=O)[O-])cc1C | ? | -8% | nt | 13% | nt
C=CCN1C[C@H](C)N([C@@H](c2ccccc2)c2ccc(C(=O)N(CC)CC)cc2)C[C@H]1C | 2% | ? | 6 | 19% | nt
COc1c(C(C)(C)C)cc([N+](=O)[O-])c(C)c1[N+](=O)[O-] | ? | -8% | nt | 22% | nt
OC1(c2ccc(F)cc2)CC2CCC(C1)N2Cc1nnnn1C1CCCCC1 (configuration not stated) | 0.63µM* | -6% | 6 | 13%[38.3 µM] | -16
ClC=CCl | -3% | -12% | nt | 32% | nt
O=C(O)CS(=O)(=O)C(c1ccccc1)c1ccccc1 | 3%[13.5 µM] | -9% | nt | 1% | nt
Clc1cccc(C(Cl)(Cl)Cl)n1 | 1% | -2% | nt | 9% | nt
CC(C)C(CCN1C(=O)c2ccccc2C1=O)c1ccco1 (configuration not stated) | 22µM* | -16% | 0 | 42%[38.3 µM] | 45
COc1cc(O)c(C(=O)c2ccccc2)cc1S(=O)(=O)O | 13µM* | -1% | nt | 1% | nt
CC/C(=N\N1CCCCCC1)c1c(O)n(-c2ccccc2C)c(=O)[nH]c1=O | -15% | -8% | nt | 4% | -95*
Cc1cc(SCc2sc(-c3ccc(C(F)(F)F)c(F)c3)nc2C)ccc1OCC(=O)O | ? | 10µM* | nt | 7% | nt
CCC(=NCc1ccc2c(c1)OCO2)c1c(O)n(C2CCCCC2)c(=O)[nH]c1=O | 13µM* | -29% | 9 | 24% | -83*
CCC(=NCCN1CCOCC1)c1c(O)n(-c2ccccc2C)c(=O)[nH]c1=O | ? | -9% | -16 | 5%[38.3 µM] | -15
CN(C)C1C(=O)C(C(N)=O)=C(O)[C@@]2(O)C(=O)C3=C(O)c4c(O)cccc4[C@@](C)(O)C3[C@H](O)C12 (some centres not stated) | 7.1µM* | ? | nt | 3.2µM* | nt
N[C@H](Cc1ccccc1)c1nn[nH]n1 | -9%[13.5 µM] | 0% | nt | 3% | nt
COc1c2ccoc2cc2oc(=O)ccc12 | 20µM* | -1% | -4 | 12% | nt
O=C1NC(=S)NC(=O)C1=Cc1cccc2cc3ccccc3cc12 | ? | -16% | nt | 26% | nt
SMILES | ALDH1A1 block | HPGD block | IMPase inh | IMPase Li cell | PNC assembly inh
COc1ccc(C(=O)Nc2sc3c(c2C(=O)O)CC(C)(C)OC3)cc1 | 20µM* | ? | nt | -15% | 21
CCCCC(=O)N/N=C/c1c(O)n(C2CC2)c(=S)[nH]c1=O | -11% | -5% | nt | 2% | -7
Cc1cccc(C)c1N | -5% | -3% | nt | -18% | nt
CN1[C@@H]2CC[C@H]1CC(O[C@@H](c1ccccc1)c1ccc(Cl)cc1)C2 (some centres not stated) | 5% | -4% | 22 | 37% | nt
COC(=O)C1=CO[C@@H](C)[C@@H]2CN3CC[C@]4(C(=O)Nc5c4ccc(OC)c5OC)[C@H]3C[C@H]12 | -3% | -10% | nt | -1% | nt
O=C1NC(=S)N(c2ccccc2F)C(=O)/C1=C\c1cccs1 | 20µM* | 7.9µM* | nt | -2% | 18
O=C(CSc1nnnn1-c1ccccc1)Nc1ccc(N2CCOCC2)c(Cl)c1 | 2.2µM* | -8% | 3 | -1%[38.3 µM] | -7
Clc1ccc(OCC#CCN2CCCC2)cc1 | ? | nt | nt | 27% | nt
c1nc[nH]n1 | 1% | 1% | nt | -2% | nt
CC1(C)CN=C(Nc2ccc(F)c(F)c2)S1 | -4% | 25µM* | 1 | -1%[38.3 µM] | 6
CC(C)(C)c1ccccc1O | 32µM* | -6% | nt | -5% | nt
Cc1cccc(N)c1C | -5% | -11% | nt | -1% | nt
Cc1cc(OCc2nn[nH]n2)c2c3c(c(=O)oc2c1)CCCC3 | ? | nt | 1 | nt | -18
Cc1ccccc1-n1c(O)c(/C=C2/C(c3ccccc3)=Nc3ccccc32)c(=O)[nH]c1=O | ? | 28µM* | 4 | 4% | ?
O=C1CCC[C@H]2[C@H]3CCCN4CCCC(=CN12)[C@@H]34 | 0% | -9% | nt | 23% | nt
COc1ccc2c(c1)[C@]13CCCC[C@@H]1[C@H](C2)NCC3 | nt | nt | 18 | nt | nt
COC(=O)c1ccccc1N | ? | -17% | nt | 6% | nt
CCOC(=O)N(c1ccccc1)P1(=S)OCCO1 | ? | ? | 8 | 6%[38.3 µM] | 21
CC(=O)c1ccc(-c2ccccc2)cc1 | 6% | -14% | nt | -1% | -88*
CCCCC/C=C\C/C=C\CCCCCCCCCC(=O)NCCc1ccc(O)c(O)c1 | 2% | -5% | nt | 7% | nt
O=C(c1ccc(N2CCCCCC2)c([N+](=O)[O-])c1)N1CCC2(CC1)OCCO2 | 11µM* | nt | nt | -4% | nt
Cn1cnc([N+](=O)[O-])c1Sc1ccc([N+](=O)[O-])cc1 | 7.9µM* | nt | nt | 2% | nt
CN1C2CCC1/C(=C/c1ccccn1)C(=O)/C2=C\c1ccccn1 | -2% | -10% | nt | 19% | -109*
